In test [1] the target is Transcription factor E2F1 (Homo sapiens) (UniProt Q01094). Briefly: ATG_E2F_CIS: Attagene CIS-FACTORIAL HepG2 Assay for human E2F Transcription Factor 1 (AID 2282935). The note with it: HepG2 Attagene cis-reporter, E2F reporter RNA transcripts; actives raise or lower the signal. A digest of the protocol:
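First, HepG2 cells were transfected with reporter transcription units. Next, they were dosed for 24 h. Then RNA was isolated, converted to cDNA, PCR-amplified, FAM-labeled, HpaI-digested and analyzed by capillary electrophoresis.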

Test [2] is described as follows: ATG_E_Box_CIS: Attagene CIS-FACTORIAL HepG2 Assay for human Enhancer Box (E-box) (AID 2282936). The note with it: HepG2 E-box cis-reporter transcription, actives raise or lower the signal. In a few lines: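 Endogenous transcription factor activity was sensed in human HepG2 liver cells through transfected cis-promoter reporter units. After 24 h of dosing, total RNA was reverse-transcribed and reporter cDNA resolved by capillary electrophoresis.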

Test [3] is described as follows: ATG_M_61_CIS: Attagene CIS-FACTORIAL HepG2 Assay for M61 Transcription Factor (Internal Marker) (AID 2282937). The conditions noted are these: HepG2 Attagene CIS-FACTORIAL M61 internal marker reporter; actives raise or lower the signal. A digest of the protocol:
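Endogenous transcription factor activity in HepG2 is read through transiently transfected cis-element reporter units. After 24 h dosing, RNA undergoes reverse transcription, PCR and primer extension with 6-FAM before capillary electrophoresis; DMSO-referenced bidirectional fit.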

Test [4] in a line: ATG_M_19_CIS: Attagene CIS-FACTORIAL HepG2 Assay for M19 Transcription Factor (Internal Marker) (AID 2282939). The note with it: HepG2 Attagene CIS-FACTORIAL M19 internal marker reporter; actives raise or lower the signal. In a few lines: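 Internal marker readout, fitted in both directions against DMSO, from HepG2 cells carrying transfected cis-element reporter constructs; RT-PCR and capillary electrophoresis of reporter mRNA after 24 h exposure.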

A short description of test [5]: ATG_ERE_CIS: Attagene CIS-FACTORIAL HepG2 Assay for Estrogen Response Element (ERE) (AID 2282940). The note with it: HepG2 ERE cis-reporter, Attagene RNA transcript; actives raise or lower the signal. A digest of the protocol: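 After 24 h compound treatment, RNA from transfected HepG2 cells was reverse-transcribed, reporter cDNA PCR-amplified, FAM-labelled, HpaI-cut and resolved by capillary electrophoresis. ERE-driven cis reporter transcripts reflect endogenous factors; gain or loss scored against DMSO.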

The nature of test [6]: ATG_Ets_CIS: Attagene CIS-FACTORIAL HepG2 Assay for human Erythroblast Transformation Specific (ETS) (AID 2282941). The conditions noted are these: HepG2 ETS cis-reporter transcription, actives raise or lower the signal. A digest of the protocol:
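Multiplexed reporter transcript profiling: HepG2, 24 h treatment, total RNA to cDNA, PCR, 6-FAM labelling, HpaI cut, capillary electrophoresis. Gain- or loss-of-signal fitted against DMSO.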

The target of test [7] is Hepatocyte nuclear factor 3-beta (Homo sapiens) (UniProt Q9Y261). Briefly: ATG_FoxA2_CIS: Attagene CIS-FACTORIAL HepG2 Assay for human Forkhead box A2 (FOXA2) (AID 2282942). The note with it: HepG2 cis-reporter transcription factor activity, 24 h; actives raise or lower the signal. A digest of the protocol:
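Reporter transcript induction is measured by fluorescence after capillary electrophoresis of RT-PCR products from HepG2 cells exposed 24 h. Cis-regulated reporter units report endogenous factor activity; curves fitted both directions against DMSO.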

The nature of test [8]: ATG_FoxO_CIS: Attagene CIS-FACTORIAL HepG2 Assay for human Forkhead box O (FoxO) (AID 2282943). The conditions noted are these: HepG2 Attagene cis-reporter, FoxO element, mRNA; actives raise or lower the signal. A digest of the protocol: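 Values reflect reporter mRNA induction or loss in HepG2 cells 24 h post-dosing, fitted bidirectionally with DMSO as negative control and baseline. Detection used RT-PCR and fluorescence capillary electrophoresis.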

A short description of test [9]: ATG_GATA_CIS: Attagene CIS-FACTORIAL HepG2 Assay for human GATA Binding Protein (AID 2282944). The conditions noted are these: HepG2 GATA cis-element reporter, Attagene multiplex mRNA; actives raise or lower the signal. A digest of the protocol: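 Reporter transcripts from a GATA cis-regulated unit, among multiplexed reporters in transfected HepG2 cells, were measured by RT-PCR with capillary electrophoresis after 24 h dosing. Induction or loss scored relative to DMSO.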

Test [10] is described as follows: ATG_GLI_CIS: Attagene CIS-FACTORIAL HepG2 Assay for human Zinc Finger Protein GLI1 (AID 2282945). The conditions noted are these: HepG2, Attagene cis-factorial reporter mRNA, GLI element; actives raise or lower the signal. A digest of the protocol: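 HepG2 cells transiently transfected with cis-promoter multiplexed reporter units report endogenous transcription factor activity. After 24 h chemical exposure, reporter mRNA was quantified by RT-PCR, 6-FAM labelling, HpaI digestion and capillary electrophoresis, with bidirectional fitting against DMSO.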

Test [11] deals with Bile acid receptor (Homo sapiens) (UniProt Q96RI1). Briefly: ATG_IR1_CIS: Attagene CIS-FACTORIAL HepG2 Assay for human Nuclear Receptor Subfamily 1 Group H Member 4 (NR1H4), IR1 submotif (AID 2282946). The conditions noted are these: IR1 reporter transcription, actives raise or lower the signal. In a few lines: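 Readout: reporter transcript levels by RT-PCR with fluorescent capillary electrophoresis, from HepG2 cells transiently transfected with multiplexed cis-regulated reporters and dosed 24 h. Gain- or loss-of-signal fitted versus DMSO negative control.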
Sequence of Bile acid receptor (Homo sapiens) (Q96RI1 whole entry, looked up): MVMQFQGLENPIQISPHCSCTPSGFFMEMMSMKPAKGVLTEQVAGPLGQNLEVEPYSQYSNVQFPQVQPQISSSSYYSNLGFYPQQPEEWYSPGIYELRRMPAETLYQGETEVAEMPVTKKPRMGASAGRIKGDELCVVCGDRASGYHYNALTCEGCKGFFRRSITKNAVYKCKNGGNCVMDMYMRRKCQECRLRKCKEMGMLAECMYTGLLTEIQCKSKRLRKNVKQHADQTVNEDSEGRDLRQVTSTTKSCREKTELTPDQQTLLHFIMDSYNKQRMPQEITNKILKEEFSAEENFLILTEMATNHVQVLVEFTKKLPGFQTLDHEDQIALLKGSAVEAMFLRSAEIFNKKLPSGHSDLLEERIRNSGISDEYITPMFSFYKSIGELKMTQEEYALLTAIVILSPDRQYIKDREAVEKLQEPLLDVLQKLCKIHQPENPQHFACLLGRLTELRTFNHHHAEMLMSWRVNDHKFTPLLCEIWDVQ

The nature of test [12]: ATG_GRE_CIS: Attagene CIS-FACTORIAL HepG2 Assay for human Glucocorticoid Response Elements (GRE) (AID 2282947). The conditions noted are these: HepG2 GRE cis-reporter, Attagene multiplex mRNA; actives raise or lower the signal. A digest of the protocol:
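Cells (HepG2) bearing transfected cis-promoter reporter transcription units were treated with chemical for 24 hours. Reporter mRNA was measured via RT-PCR with capillary electrophoresis, and activity was fitted in both directions relative to DMSO.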

Test [13] can be described thus: ATG_ISRE_CIS: Attagene CIS-FACTORIAL HepG2 Assay for human Interferon Regulatory Factor 1 (IRF1) binding to an Interferon-Stimulated Response Element (ISRE) (AID 2282948). The note with it: HepG2 ISRE cis-reporter (Attagene), mRNA transcription readout; actives raise or lower the signal. In a few lines: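 Signal reflects induction or loss of ISRE-linked reporter mRNA in transiently transfected HepG2 cells after a 24 h treatment, detected by fluorescent RT-PCR fragments on capillary electrophoresis and normalised to DMSO.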

A short description of test [14]: ATG_M_32_CIS: Attagene CIS-FACTORIAL HepG2 Assay for M32 Transcription Factor (Internal Marker) (AID 2282949).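 Also: background control marker of the multiplexed CIS panel rather than a real target.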 The note with it: HepG2 Attagene cis-factorial M32 reporter, mRNA; actives raise or lower the signal. In a few lines: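 HepG2 human liver cells transiently transfected with cis-promoter-driven multiple reporter transcription units, dosed 24 h. Reporter mRNA quantified by RT-PCR, FAM-labelled primer extension, HpaI digest and capillary electrophoresis; bidirectional fit versus DMSO baseline.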

Test [15] is described as follows: ATG_M_06_CIS: Attagene CIS-FACTORIAL HepG2 Assay for M06 Transcription Factor (Internal Marker) (AID 2282950). The conditions noted are these: HepG2 Attagene CIS-FACTORIAL M06 internal marker reporter; actives raise or lower the signal. A digest of the protocol: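 Serves as a background control readout. Transfected HepG2 exposed to compounds for 24 h, then reporter transcripts quantified by fluorescent RT-PCR and capillary electrophoresis. Both directions fitted against DMSO baseline.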

Test [16] deals with Hypoxia-inducible factor 1-alpha (Homo sapiens) (UniProt Q16665). Description: ATG_HIF1a_CIS: Attagene CIS-FACTORIAL HepG2 Assay for human Hypoxia Inducible Factor 1 (HIF1A) (AID 2282951). The note with it: HepG2 Attagene cis-factorial HIF1a reporter transcription; actives raise or lower the signal. A digest of the protocol:
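Fluorescence intensity of capillary-separated, 6-FAM-labelled reporter amplicons gives mRNA induction in HepG2 cells carrying transfected cis-promoter reporter units; cells exposed 24 h, responses fitted up or down from DMSO.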

Test [17] concerns the target Hepatocyte nuclear factor 6 (Homo sapiens) (UniProt Q9UBC0). Briefly: ATG_HNF6_CIS: Attagene CIS-FACTORIAL HepG2 Assay for human Hepatocyte Nuclear Factor 6 (HNF6) (AID 2282952). The conditions noted are these: HepG2 Attagene cis-factorial HNF6 reporter transcription; actives raise or lower the signal. A digest of the protocol: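 Endogenous factor activity read in transiently transfected HepG2 via promoter-regulated reporter transcripts. RNA harvested 24 h post-dosing, reverse-transcribed, PCR-amplified, FAM-labelled, HpaI-digested and resolved by capillary electrophoresis; fitted in both directions against DMSO.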

Test [18] has as its target Heat shock factor protein 1 (Homo sapiens) (UniProt Q00613). Description: ATG_HSE_CIS: Attagene CIS-FACTORIAL HepG2 Assay for human Heat Shock Transcription Factor 1 (HSE) (AID 2282953). The conditions noted are these: HepG2 HSE cis-reporter, Attagene RNA transcription; actives raise or lower the signal. A digest of the protocol: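 Endogenous transcription factor activity in transiently transfected HepG2, read as reporter mRNA by RT-PCR with fluorescent capillary electrophoresis after 24 h. Gain or loss of signal fitted versus DMSO baseline.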

The nature of test [19]: ATG_MRE_CIS: Attagene CIS-FACTORIAL HepG2 Assay for human Metal Responsive Element (MRE) (AID 2282954). The note with it: HepG2 MRE cis-reporter transcription, Attagene multiplex; actives raise or lower the signal. A digest of the protocol:
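Cells were transfected with cis-promoter reporter transcription units, then dosed for 24 h. RNA was reverse-transcribed, amplified, fluorescently labelled and resolved by capillary electrophoresis, and activity was fitted in both directions relative to DMSO.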

Each structure is given as a SMILES string. Active and inactive are the calls of the source. The calls were made as follows: active = hit-call score of the fitted dose curve at least 0.9, where 1 is the maximum; inactive = score below 0.9.

Sequence of Hepatocyte nuclear factor 3-beta (Homo sapiens) (Q9Y261 whole entry, looked up): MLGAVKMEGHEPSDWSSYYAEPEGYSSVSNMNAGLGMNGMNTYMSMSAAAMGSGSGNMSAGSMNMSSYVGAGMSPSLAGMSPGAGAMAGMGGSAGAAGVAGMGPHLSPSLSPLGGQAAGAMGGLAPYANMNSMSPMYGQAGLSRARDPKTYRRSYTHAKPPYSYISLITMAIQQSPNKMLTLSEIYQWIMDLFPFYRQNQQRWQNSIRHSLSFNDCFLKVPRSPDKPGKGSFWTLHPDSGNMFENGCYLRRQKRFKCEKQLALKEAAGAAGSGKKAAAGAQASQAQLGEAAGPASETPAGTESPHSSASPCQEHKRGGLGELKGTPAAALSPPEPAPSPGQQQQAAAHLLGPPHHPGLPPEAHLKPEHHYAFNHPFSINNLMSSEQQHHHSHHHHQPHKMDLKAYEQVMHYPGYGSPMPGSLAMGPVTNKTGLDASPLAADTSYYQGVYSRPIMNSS
Sequence of Transcription factor E2F1 (Homo sapiens) (Q01094 whole entry, looked up): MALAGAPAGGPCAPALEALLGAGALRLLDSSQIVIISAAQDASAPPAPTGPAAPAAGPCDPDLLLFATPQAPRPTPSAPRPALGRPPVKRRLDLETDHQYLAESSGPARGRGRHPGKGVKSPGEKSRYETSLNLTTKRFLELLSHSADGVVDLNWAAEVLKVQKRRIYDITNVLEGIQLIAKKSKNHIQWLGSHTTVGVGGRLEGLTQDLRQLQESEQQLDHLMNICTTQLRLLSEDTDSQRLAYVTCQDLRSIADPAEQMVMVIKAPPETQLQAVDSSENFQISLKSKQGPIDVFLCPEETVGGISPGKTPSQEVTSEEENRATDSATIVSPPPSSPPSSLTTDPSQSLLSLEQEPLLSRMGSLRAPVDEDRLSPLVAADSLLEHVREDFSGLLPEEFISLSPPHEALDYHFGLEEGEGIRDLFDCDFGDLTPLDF
Sequence of Heat shock factor protein 1 (Homo sapiens) (Q00613 whole entry, looked up): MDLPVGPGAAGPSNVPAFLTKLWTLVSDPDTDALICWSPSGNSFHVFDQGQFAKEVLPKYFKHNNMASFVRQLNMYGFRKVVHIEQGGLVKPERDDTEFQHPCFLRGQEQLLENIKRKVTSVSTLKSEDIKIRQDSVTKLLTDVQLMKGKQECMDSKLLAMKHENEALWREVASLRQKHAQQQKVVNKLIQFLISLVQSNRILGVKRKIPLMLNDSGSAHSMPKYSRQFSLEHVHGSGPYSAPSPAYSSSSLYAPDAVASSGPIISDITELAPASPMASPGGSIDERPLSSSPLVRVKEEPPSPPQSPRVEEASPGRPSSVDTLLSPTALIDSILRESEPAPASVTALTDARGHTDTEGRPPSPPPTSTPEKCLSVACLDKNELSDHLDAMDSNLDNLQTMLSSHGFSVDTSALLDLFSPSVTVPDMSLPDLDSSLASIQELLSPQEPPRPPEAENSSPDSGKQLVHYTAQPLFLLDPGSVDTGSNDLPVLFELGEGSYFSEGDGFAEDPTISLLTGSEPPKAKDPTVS
Sequence of Hepatocyte nuclear factor 6 (Homo sapiens) (Q9UBC0 whole entry, looked up): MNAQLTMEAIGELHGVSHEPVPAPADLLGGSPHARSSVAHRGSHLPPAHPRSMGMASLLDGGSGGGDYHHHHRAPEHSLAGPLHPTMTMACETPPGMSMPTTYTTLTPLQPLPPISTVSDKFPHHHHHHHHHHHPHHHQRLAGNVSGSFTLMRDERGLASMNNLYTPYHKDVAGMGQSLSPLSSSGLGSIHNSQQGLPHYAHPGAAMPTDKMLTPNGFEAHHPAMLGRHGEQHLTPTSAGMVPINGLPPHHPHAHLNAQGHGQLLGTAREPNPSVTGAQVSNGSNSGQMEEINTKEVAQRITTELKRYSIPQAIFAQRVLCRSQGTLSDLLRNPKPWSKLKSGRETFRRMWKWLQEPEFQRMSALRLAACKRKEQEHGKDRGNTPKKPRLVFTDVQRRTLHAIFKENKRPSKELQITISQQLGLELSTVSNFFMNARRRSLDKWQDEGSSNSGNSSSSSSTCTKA
Sequence of Hypoxia-inducible factor 1-alpha (Homo sapiens) (Q16665 whole entry, looked up): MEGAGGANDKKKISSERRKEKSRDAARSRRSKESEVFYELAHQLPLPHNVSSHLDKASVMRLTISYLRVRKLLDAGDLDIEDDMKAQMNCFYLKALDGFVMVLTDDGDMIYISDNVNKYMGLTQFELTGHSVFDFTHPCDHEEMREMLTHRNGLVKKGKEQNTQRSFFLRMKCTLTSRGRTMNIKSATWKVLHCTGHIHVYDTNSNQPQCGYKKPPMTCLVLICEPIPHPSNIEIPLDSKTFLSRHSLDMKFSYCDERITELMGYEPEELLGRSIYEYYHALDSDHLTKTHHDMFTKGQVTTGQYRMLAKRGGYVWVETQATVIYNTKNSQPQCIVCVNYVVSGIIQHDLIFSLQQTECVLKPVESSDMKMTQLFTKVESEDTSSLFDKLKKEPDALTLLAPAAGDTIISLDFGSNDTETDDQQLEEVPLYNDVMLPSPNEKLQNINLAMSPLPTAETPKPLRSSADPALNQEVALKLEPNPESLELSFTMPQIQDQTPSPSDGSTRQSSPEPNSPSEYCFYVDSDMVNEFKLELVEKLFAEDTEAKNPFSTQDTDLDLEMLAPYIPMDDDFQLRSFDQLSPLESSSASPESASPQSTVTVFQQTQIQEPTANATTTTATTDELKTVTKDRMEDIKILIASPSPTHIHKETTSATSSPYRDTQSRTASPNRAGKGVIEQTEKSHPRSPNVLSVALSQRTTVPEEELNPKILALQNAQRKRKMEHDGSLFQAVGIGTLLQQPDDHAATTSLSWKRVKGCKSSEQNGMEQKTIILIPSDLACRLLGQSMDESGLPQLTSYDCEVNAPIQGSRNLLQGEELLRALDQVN

Turning to `COCC(C)N(C(=O)CCl)c1c(C)csc1C` (stereo not drawn), the outcome in [1], in [2], in [3], in test [4], in [5] and in [6] was inactive. The compound was classed as inactive in [7], in [8], in [9], in [10], in test [11] and in test [12]. In addition, the compound was called inactive in [13], in [14], in [15], in test [16], in test [17] and in test [18]. Moreover, the outcome in test [19] was inactive.
`CC(C)(C)C(=O)C(Oc1ccc(Cl)cc1)n1cncn1` (stereo not drawn): the compound was classed as inactive in test [1], in [2], in test [3], in test [4], in test [6] and in test [7]. The call in test [8], in test [9], in test [10], in test [12], in test [13] and in [14] was inactive. The compound was classed as inactive in test [15], in [16], in test [17], in test [18] and in [19]. In addition, in test [5], the AC50 was 20 µM (active).
Consider `CCOC(=O)C(C)OC(=O)c1cc(Oc2ccc(C(F)(F)F)cc2Cl)ccc1[N+](=O)[O-]` (stereo not drawn), for which the compound was classed as inactive in test [1], in [2], in test [3], in test [4], in test [6] and in test [7]. For the same compound, the result in test [8], in test [9], in test [10], in test [12], in test [13] and in test [14] was inactive. In addition, the call in test [15], in test [16], in test [17], in [18] and in [19] was inactive. Moreover, in test [5], the AC50 is 34.1 µM (active).
On to `CC(C)Oc1cccc(NC(=O)c2ccccc2C(F)(F)F)c1`, for which the outcome in [1], in test [2], in test [3], in test [4], in [6] and in test [7] was inactive. The call in test [8], in [9], in [10], in test [12], in [13] and in test [14] was inactive. Besides, the compound was classed as inactive in test [15], in [16], in test [17] and in test [18]. Also, the AC50 in [5] is 13.3 µM (active); in test [19], 28.7 µM (active).
Take `CSC(=O)c1c(C(F)F)nc(C(F)(F)F)c(C(=O)SC)c1CC(C)C`: the result in [1], in test [2], in test [3], in [4], in [6] and in test [7] was inactive. Also, the compound was classed as inactive in [8], in test [9], in [10], in [12], in [13] and in test [14]. Moreover, the call in test [15], in [16], in [17], in test [18] and in [19] was inactive. Also, the AC50 in test [5] is 3.83 µM (active).
For `CCOc1nc(F)cc2nc(S(=O)(=O)Nc3c(Cl)cccc3Cl)nn12`, the call in test [1], in [2], in test [3], in [4], in [5] and in test [6] was inactive. The result in test [7], in test [8], in test [9], in test [10], in test [11] and in [12] was inactive. In addition, the call in test [13], in [14], in [15], in test [16], in test [17] and in [18] was inactive. The outcome in test [19] was inactive.
Consider `CS(=O)(=O)c1cc(C(F)(F)F)ccc1C(=O)c1cnoc1C1CC1`, for which the compound was called inactive in test [1], in [2], in test [3], in test [4], in test [5] and in test [6]. Moreover, the result in [7], in [8], in test [9], in [10], in test [12] and in test [13] was inactive. For the same compound, the compound was called inactive in test [14], in [15], in test [16], in [17], in [18] and in [19].

By AC50 is commonly meant the concentration giving half of the maximal activity seen.

(Values after PubChem BioAssay (EPA / NIEHS).)
